According to PubChem BioAssay (Tox21):
Results filed as inconclusive are left out. Active and inactive are the calls of the source. Unless noted, the call rests on the fitted dose curve; in most records, active means well fitted curve in the direction sought with a large enough effect in the repeat runs; inconclusive means weak or mixed curves; inactive means no such curve, though single readings can be large; an effect the other way counts as inactive or inconclusive.

Columns and labels:
[1] = qHTS assay to identify small molecule agonists of the sonic hedgehog signaling (Shh) pathway - cell viability counter screen (AID 1259366); further: nearly all actives have a fitted effect of over 50% in size
In short: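 In quantitative high-throughput format, 3T3 Gli1-Luc cells were exposed to compounds for 24hr and multiplexed for viability using CellTiter-Fluor, incubated 1hr at 37C before the fluorescence read.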

[2] = qHTS assay to identify small molecule antagonists of the sonic hedgehog signaling (Shh) pathway - cell viability counter screen (AID 1259367); further: nearly all actives have a fitted effect of over 55% in size
In short: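 After a 4 hr settling period, 3T3 Gli1-Luc cells were treated with DMSO-dissolved chemicals and conditioned medium, kept 24 hr at 37C in 5% CO2, and assayed for viability by CellTiter-Fluor fluorescence following 1 hr reagent incubation.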

[3] = qHTS assay to identify small molecule agonists of the sonic hedgehog signaling (Shh) pathway (AID 1259368; calls by dose curve;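 further: NIH/3T3-derived 3T3Gli1-Luc cells carrying a stable Gli1-driven firefly luciferase reporter; series mostly up to about 92 µM; nearly all actives have a fitted effect of over 15% in size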)
In short: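 Luminescent signal was taken as a measure of Gli1-controlled luciferase expression in stably transfected NIH/3T3-derived cells that had been treated for 24 hr with compounds delivered in DMSO.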

[4] = qHTS assay to identify small molecule antagonists of the sonic hedgehog signaling (Shh) pathway (AID 1259369; calls by dose curve; further: nearly all actives have a fitted effect of over 45% in size)
In short: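 Screening used 3T3Gli1-Luc cells at 2,000 per well, compounds delivered in DMSO, and conditioned medium as agonist stimulus; plates incubated 24hr at 37 C and 5% CO2 before a 30min luciferase step.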

[5] = target: Estrogen receptor beta (Homo sapiens) (UniProt Q92731); experiment: qHTS assay to identify small molecule antagonists of the estrogen receptor beta (ER-beta) signaling pathway (AID 1259378; active means well fitted inhibition curve with a large enough effect in the signal ratio in the repeat runs, not every such curve was filed as active; the % refers to the signal ratio)
In short: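 ER-beta-UAS-bla HEK293T (GripTite) cells in 2% charcoal-stripped FBS medium were preincubated 6 hr at 37C, dosed with compound, then stimulated with 1 nM E2 (final) for 16 hr; beta-lactamase reporter read by B/G FRET fluorescence after 2 hr substrate loading.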

[6] = qHTS assay to identify small molecule antagonists of the estrogen receptor beta (ER-beta) signaling pathway - cell viability counter screen (AID 1259382); further: series mostly up to about 92 µM; nearly all actives have a fitted effect of over 55% in size
In short: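 Tox21 10K library tested in qHTS format on ER-beta-bla HEK293T cells stimulated with 1nM E2; 16 hr treatment at 37C. Same-well CellTiter-Glo luminescence served as the cell viability measure.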

[7] = qHTS assay to identify small molecule agonists or antagonists of the thyroid stimulating hormone receptor (TSHR) signaling pathway - wild type cell line counter screen (AID 1259384; calls by dose curve)
In short: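 Wild-type HEK293 cells were plated 18 h at 37 C/5% CO2, pin-dosed with compound plus Ro20-1724 medium, held 30 min at room temperature, then given cAMP-d2 and anti-cAMP-cryptate; fluorescence was read after 1 h. Fifteen concentrations, triplicate.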

[8] = target: Thyrotropin receptor (Homo sapiens) (UniProt P16473); experiment: qHTS assay to identify small molecule antagonists of the thyroid stimulating hormone receptor (TSHR) signaling pathway (AID 1259385; calls by dose curve; further: nearly all actives have a fitted effect of over 20% in size)
In short: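 TSHR-HEK293 cells were plated and held 18 h at 37C/5% CO2, then given compound plus Ro20-1724 and stimulated with TSH at 1.5 ng/mL final. After 30 min at room temperature, cAMP was detected with cAMP-d2/anti-cAMP-cryptate (1 h) by fluorescence.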

[9] = qHTS assay to identify small molecule agonists of the estrogen receptor alpha (ER-alpha) signaling pathway in the presence of an antagonist - cell viability counter screen (AID 1259386);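 further: series mostly up to about 92 µM; cells exposed to compounds for 22 h at 37 °C before the viability read; nearly all actives have a fitted effect of over 30% in size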
In short: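 Fluorescent CellTiter-Fluor viability signal from VM7Luc4E2 cells, with the reagent added during the final hour of a 22hr compound exposure at 37C in the presence of 10.0nM ICI-182,780.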

[10] = target: Progesterone receptor (Homo sapiens) (UniProt P06401); experiment: qHTS assay to identify small molecule agonists of the progesterone receptor (PR) signaling pathway (AID 1346784; calls by dose curve; further: nearly all actives have a fitted effect of over 30% in size)
In short: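 Reporter assay, GripTite PR-UAS-bla HEK 293T cells: 16 hr exposure to DMSO-dissolved compounds at 37C, 5% CO2, in steroid-depleted (2% charcoal-stripped FBS) medium; beta-lactamase measured by FRET fluorescence.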

[11] = target: Progesterone receptor (Homo sapiens) (UniProt P06401); experiment: qHTS assay to identify small molecule antagonists of the progesterone receptor (PR) signaling pathway (AID 1346795; active means well fitted inhibition curve with a large enough effect in the signal ratio in the repeat runs, not every such curve was filed as active; the % refers to the signal ratio)
In short: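 Stimulus R5020 at 1 nM final; cells HEK293T PR-UAS-bla; medium with 2% charcoal-stripped FBS; compound exposure 16 hr at 37C, 5% CO2; detection by FRET beta-lactamase substrate, 2 hr, room temperature.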

[12] = qHTS assay to identify small molecule agonists of the progesterone receptor (PR) signaling pathway - cell viability counter screen (AID 1346799; calls by dose curve; further: nearly all actives have a fitted effect of over 45% in size)
In short: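 Multiplexed viability read: CellTiter-Glo luminescence, 30 min RT, following LiveBLAzer FRET measurement on PR-UAS-bla HEK293T cells exposed to compounds 16 hr.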

[13] = qHTS assay to identify small molecule antagonists of the TGF-beta/Smad signaling pathway - cell viability counter screen (AID 1346824); further: nearly all actives have a fitted effect of over 50% in size
In short: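 SBE-bla HEK 293T cells were plated overnight at 37 C, then given compounds in DMSO plus TGF-beta1 (added as 0.25 ng/mL solution) for 5 hr. After the bla read, CellTiter-Glo was added to the same wells and luminescence read after 30 min at room temperature.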

[14] = qHTS assay to identify small molecule agonists of the androgen receptor (AR) signaling pathway in the presence of an antagonist - cell viability counter screen (AID 1259379);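 further: MDA-kb2 human breast cancer cells carrying an MMTV luciferase reporter; series mostly up to about 92 µM; nearly all actives have a fitted effect of over 25% in size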
In short: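 In MDA-kb2 cells (human breast carcinoma, MMTV-luciferase), compounds at 15 concentrations plus 3.0uM nilutamide; 16 hr, 37C, 0% CO2; CellTiter-Fluor fluorescence read for viability.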

[15] = qHTS assay to identify small molecule agonists of the estrogen receptor beta (ER-beta) signaling pathway - cell viability counter screen (AID 1259380); further: nearly all actives have a fitted effect of over 30% in size
In short: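 Viability of ER-beta-UAS-bla HEK293T cells was determined by CellTiter-Glo luminescence following 16 hr treatment with test compounds at 37C.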

[16] = target: Estrogen receptor (Homo sapiens) (UniProt P03372); experiment: qHTS assay to identify small molecule agonists of the estrogen receptor alpha (ER-alpha) signaling pathway in the presence of an antagonist (AID 1259383; calls by dose curve; further: top concentration of the series differs between compounds; nearly all actives have a fitted effect of over 15% in size)
In short: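 In VM7Luc4E2 cells, 4,000 per well, compounds at 15 concentrations were co-incubated 22hr at 37C with 10.0nM final ICI-182,780. Luminescence from the stably transfected 4×ERE-luciferase reporter was recorded 30min after ONE-Glo addition.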

[17] = qHTS assay to identify small molecule antagonists of the progesterone receptor (PR) signaling pathway - cell viability counter screen (AID 1346798); further: series mostly up to about 92 µM; nearly all actives have a fitted effect of over 50% in size
In short: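 In the same plates used for the beta-lactamase readout, cell viability of compound- and R5020-treated PR-UAS-bla HEK293T cells (16 hr, 37C) was assessed by CellTiter-Glo luminescence.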

[18] = qHTS assay to identify small molecule agonists of the TGF-beta/Smad signaling pathway - cell viability counter screen (AID 1346829); further: top concentration of the series differs between compounds; nearly all actives have a fitted effect of over 45% in size
In short: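 Same-well cytotoxicity: CellTiter-Glo added after the 2 hr room-temperature beta-lactamase substrate step, luminescence measured 30 min later; cells had 5 hr of compound at 37 C.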

[19] = target: Estrogen receptor beta (Homo sapiens) (UniProt Q92731); experiment: qHTS assay to identify small molecule agonists of the estrogen receptor beta (ER-beta) signaling pathway (AID 1259377; active means well fitted activation curve with a large enough effect in the signal ratio in the repeat runs, not every such curve was filed as active; the % refers to the signal ratio)
In short: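 Reporter cells (HEK293T, ER-beta-UAS-bla) receive compounds or DMSO after a 6 hr pre-incubation. They then incubate 16 hr at 37C/5% CO2, and fluorescence from LiveBLAzer B/G substrate is measured after 2 hours at room temperature.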

Measured: Potency

Chain of Thyrotropin receptor (Homo sapiens) (P16473 whole entry, looked up): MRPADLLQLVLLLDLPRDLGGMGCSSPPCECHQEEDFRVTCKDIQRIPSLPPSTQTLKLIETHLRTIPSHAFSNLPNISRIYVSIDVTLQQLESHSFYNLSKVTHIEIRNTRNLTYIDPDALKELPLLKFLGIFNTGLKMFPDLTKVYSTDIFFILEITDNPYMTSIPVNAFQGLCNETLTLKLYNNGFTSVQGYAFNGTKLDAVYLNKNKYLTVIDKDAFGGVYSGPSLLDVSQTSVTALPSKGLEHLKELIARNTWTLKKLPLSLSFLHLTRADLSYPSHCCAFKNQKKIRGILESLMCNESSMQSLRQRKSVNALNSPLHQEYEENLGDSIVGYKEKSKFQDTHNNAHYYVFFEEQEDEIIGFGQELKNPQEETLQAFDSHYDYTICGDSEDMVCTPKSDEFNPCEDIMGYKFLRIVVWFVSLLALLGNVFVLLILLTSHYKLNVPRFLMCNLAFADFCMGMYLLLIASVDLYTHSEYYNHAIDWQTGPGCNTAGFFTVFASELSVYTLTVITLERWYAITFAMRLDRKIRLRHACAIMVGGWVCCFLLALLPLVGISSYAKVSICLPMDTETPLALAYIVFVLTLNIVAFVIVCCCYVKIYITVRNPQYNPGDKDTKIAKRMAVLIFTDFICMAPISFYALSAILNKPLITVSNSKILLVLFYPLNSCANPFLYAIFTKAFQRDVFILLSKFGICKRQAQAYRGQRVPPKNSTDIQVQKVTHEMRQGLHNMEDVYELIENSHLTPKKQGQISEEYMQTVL
Chain of Estrogen receptor (Homo sapiens) (P03372 whole entry, looked up): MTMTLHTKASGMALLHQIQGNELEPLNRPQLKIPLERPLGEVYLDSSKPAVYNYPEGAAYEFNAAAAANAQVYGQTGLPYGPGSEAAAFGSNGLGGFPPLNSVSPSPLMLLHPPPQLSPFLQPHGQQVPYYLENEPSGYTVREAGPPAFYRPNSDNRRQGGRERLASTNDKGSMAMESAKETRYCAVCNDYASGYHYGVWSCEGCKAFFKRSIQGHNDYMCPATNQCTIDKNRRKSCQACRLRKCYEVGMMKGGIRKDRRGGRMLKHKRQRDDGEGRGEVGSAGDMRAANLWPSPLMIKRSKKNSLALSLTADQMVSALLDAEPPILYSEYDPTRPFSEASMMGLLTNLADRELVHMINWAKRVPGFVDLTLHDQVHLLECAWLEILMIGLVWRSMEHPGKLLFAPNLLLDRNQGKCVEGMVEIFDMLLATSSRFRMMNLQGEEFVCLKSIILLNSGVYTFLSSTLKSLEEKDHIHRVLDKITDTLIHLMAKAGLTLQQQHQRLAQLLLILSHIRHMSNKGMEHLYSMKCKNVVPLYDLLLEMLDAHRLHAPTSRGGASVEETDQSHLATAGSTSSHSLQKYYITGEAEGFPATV
Chain of Progesterone receptor (Homo sapiens) (P06401 whole entry, looked up): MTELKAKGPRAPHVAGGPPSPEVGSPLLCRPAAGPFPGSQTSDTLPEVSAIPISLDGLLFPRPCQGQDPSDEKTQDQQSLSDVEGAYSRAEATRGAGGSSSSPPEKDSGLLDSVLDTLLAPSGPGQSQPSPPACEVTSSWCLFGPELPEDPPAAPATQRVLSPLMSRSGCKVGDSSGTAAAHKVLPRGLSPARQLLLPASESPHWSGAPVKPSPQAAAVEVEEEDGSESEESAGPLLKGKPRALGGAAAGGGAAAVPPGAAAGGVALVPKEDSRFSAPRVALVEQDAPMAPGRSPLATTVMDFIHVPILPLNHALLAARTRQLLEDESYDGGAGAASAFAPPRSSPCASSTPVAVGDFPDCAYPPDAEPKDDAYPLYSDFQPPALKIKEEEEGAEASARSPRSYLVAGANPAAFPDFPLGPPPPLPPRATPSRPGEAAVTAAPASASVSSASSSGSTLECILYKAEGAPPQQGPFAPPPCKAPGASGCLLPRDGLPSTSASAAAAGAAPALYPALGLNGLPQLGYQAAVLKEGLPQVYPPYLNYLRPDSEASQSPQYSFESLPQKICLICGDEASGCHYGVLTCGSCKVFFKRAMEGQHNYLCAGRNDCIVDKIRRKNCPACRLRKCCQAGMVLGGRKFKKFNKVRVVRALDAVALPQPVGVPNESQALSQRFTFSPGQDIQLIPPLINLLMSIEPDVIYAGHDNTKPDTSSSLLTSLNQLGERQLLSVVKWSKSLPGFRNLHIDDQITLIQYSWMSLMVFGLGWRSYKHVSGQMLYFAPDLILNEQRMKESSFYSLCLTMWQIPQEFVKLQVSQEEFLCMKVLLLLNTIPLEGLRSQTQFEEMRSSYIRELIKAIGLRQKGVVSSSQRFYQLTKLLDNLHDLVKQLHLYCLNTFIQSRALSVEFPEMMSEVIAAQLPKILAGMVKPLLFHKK
Chain of Estrogen receptor beta (Homo sapiens) (Q92731 whole entry, looked up): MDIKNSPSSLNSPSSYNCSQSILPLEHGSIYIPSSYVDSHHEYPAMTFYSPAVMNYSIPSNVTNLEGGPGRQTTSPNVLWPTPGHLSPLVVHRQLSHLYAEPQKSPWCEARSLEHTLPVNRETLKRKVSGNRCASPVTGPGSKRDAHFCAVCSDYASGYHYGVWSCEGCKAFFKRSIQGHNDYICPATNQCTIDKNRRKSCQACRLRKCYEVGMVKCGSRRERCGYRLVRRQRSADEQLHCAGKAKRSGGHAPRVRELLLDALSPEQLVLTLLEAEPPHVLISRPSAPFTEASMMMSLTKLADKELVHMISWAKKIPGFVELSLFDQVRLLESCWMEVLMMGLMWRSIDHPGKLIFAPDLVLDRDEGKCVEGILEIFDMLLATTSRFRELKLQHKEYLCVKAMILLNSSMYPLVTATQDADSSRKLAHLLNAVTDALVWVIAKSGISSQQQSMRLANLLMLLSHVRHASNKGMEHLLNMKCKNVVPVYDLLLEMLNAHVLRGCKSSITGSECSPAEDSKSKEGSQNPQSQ

C[C@H]1COc2c(C3(N)CC3)c(F)cc3c(=O)c(C(=O)O)cn1c23
inactive: [1] | [2] | [3] | [4] | [5] | [6] | [7] | [8] | [9] | [10] | [11] | [12] | [13]

C=CCOC(=O)CCCCCCCC
inactive: [1] | [2] | [3] | [4] | [5] | [14] | [15] | [6] | [16] | [9] | [10] | [11] | [17] | [12] | [13] | [18]

Nc1ccc(C(=O)NCC(=O)O)cc1
inactive: [1] | [2] | [3] | [4] | [19] | [14] | [6] | [16] | [9] | [10] | [17] | [12] | [13] | [18]

COc1cc(S(N)(=O)=O)cc(C(=O)O)c1OC
inactive: [1] | [2] | [3] | [4] | [5] | [14] | [15] | [6] | [16] | [7] | [8] | [9] | [17] | [12] | [13] | [18]

CC(=O)OCC(=O)[C@@]1(O)CC[C@H]2[C@@H]3CCC4=CC(=O)C=C[C@]4(C)[C@H]3[C@@H](O)C[C@@]21C
inactive: [1] | [2] | [3] | [4] | [19] | [14] | [15] | [6] | [16] | [9] | [17] | [18]

CCCCCCCC(=O)N(C)C
inactive: [1] | [2] | [3] | [4] | [19] | [5] | [15] | [16] | [9] | [11] | [17] | [12] | [13] | [18]

Cc1ccc(S(=O)(=O)NC(=O)NN2CC3CCCC3C2)cc1 (configuration not stated)
inactive: [1] | [2] | [3] | [4] | [14] | [15] | [6] | [16] | [7] | [8] | [9] | [10] | [11] | [17] | [12] | [13] | [18]
